Assay outcomes (PubChem BioAssay)
Marburg entry = Marburg virus entry inhibition; Marburg virus pseudotype entry/binding inhibition, cell-based; Potency, µM (doses to about 49.2 µM), for the others: at the top dose activity change, negative = inhibition, hits mostly inhibitors; 18,000 tested, 6.5% active
LASV entry inh = inhibitors of Lassa virus binding or entry into cells; Lassa virus pseudotyped entry inhibition, cell-based qHTS; 18,000 tested, 4.1% active; Potency, µM (highest dose often 49.2 µM), inactives show top-dose activity change, negative = inhibition, hits mostly inhibitors
* hit, by the source's call; ? = inconclusive; . = no result shown; ! = repeats disagree; [ ] = dose if it differs, or a comment. Shown are actives, neighbours in structure and some others; about 7.1% of the full set was active somewhere. Calls come from the whole dose curve; tested in HEK293 cells. % is set by controls: 0 for no effect and ±100 for the full control effect; potency is the fitted concentration of half-maximal effect.

SMILES	Marburg entry	LASV entry inh
CC1(C)CC23C(=O)CCC(O)C2(C)CCC13 (centres undefined)	-13.3%	-7.9%
O=C(/C=C/c1ccc(F)cc1)NCC1Cc2cccc(-c3ncccn3)c2O1 (centres undefined)	-12.9%	1.9%
CCCCNCC(O)c1ccc(O)cc1 (centres undefined)	5.7%	-2.1%
COc1cc(C)c(Cc2cnc(N)nc2N)cc1OC	24.5%	-11.4%
C=C1C(=O)O[C@@H]2C3OC3(C)CC/C=C(\C)CC[C@@H]12 (some centres undefined)	-16.1%	-21.6%
COC(=O)C1=C(C(=O)OC)[C@@H]2N(C)c3ccccc3[C@@]23C[C@@H](C(=O)OC)N(C(=O)NC2CCCC2)C3=N1	?	14.2%[8.59 µM]
C[C@@H]1[C@H](O)[C@@H](C)/C=C/C=C\C=C\C=C\C=C\C=C\C=C\[C@H](O[C@@H]2O[C@H](C)[C@@H](O)[C@H](N)[C@@H]2O)C[C@@H]2O[C@](O)(C[C@@H](O)C[C@@H](O)[C@H](O)CC[C@@H](O)C[C@@H](O)CC(=O)O[C@H]1C)C[C@H](O)[C@H]2C(=O)O (stereo in doubt)	18.3%	-1.3%
CC(=O)c1ccc2c(c1)N(CCCN1CCC(CCO)CC1)c1ccccc1S2	11.2µM*	-29.8%[17.8 µM]
COc1ccc2c(c1)c(CC(=O)NCc1ccc3c(c1)OCO3)c(C)n2C(=O)c1ccc(Cl)cc1	?	-12.9%
C[C@@H]1CC([C@H](O)CC2CC(=O)NC(=O)C2)C(=O)[C@@H](C)C1 (some centres undefined)	?	1µM*
C=C1C(=C/C=C2\CCC[C@]3(C)[C@@H]([C@H](C)CCCC(C)C)CC[C@@H]23)C[C@@H](O)C[C@@H]1O	-15.1%	15.8µM*
C[C@]12N[C@@H](Cc3ccccc31)c1ccccc12	-19.3%	-4.3%
COc1cccc([C@@H]2Oc3ccc(OC)cc3C(=O)[C@@H]2OC(=O)N[C@H]2CCCc3ccccc32)c1	16.5%[8.59 µM]	23.2%[8.59 µM]
CC(=O)c1ccc(-c2c(C)cc3oc(=O)cc(-c4ccccc4)c3c2C)cc1	-17.9%	?
COc1cccc([C@H]2Oc3ccc(OC)cc3C(=NOC[C@@H](O)COCc3ccco3)[C@H]2O)c1	?	10.2%[8.59 µM]
CCCCCCCCCCCCCCCC(=O)N[C@@H](COP(=O)(O)O)C(=O)O	10.3%	5.4%
Cc1c(C(=O)N(CCO)C(C)C)cnn1-c1ncc2c(n1)-c1ccccc1CCC2	-0.9%	-6.6%
OCCCNCc1cc2ccc(F)cc2nc1N1CCN(c2cccc(Cl)c2)CC1	10µM*	?
CCC(=O)OC1(c2ccccc2)CCN(C)CC1	-15.3%[107 µM]	-5.9%[107 µM]
CC(=O)N1CCC[C@H]1C(=O)N1CCc2c(cnc(C)c2CNC(=O)/C=C/c2cccs2)C1	?	-3.3%
Cc1c(N)nc(C(CC(N)=O)NCC(N)C(N)=O)nc1C(=O)NC(C(=O)NC(C)C(O)C(C)C(=O)NC(C(=O)NCCc1nc(-c2nc(C(=O)NCCCN[C@@H](C)c3ccccc3)cs2)cs1)C(C)O)C(O[C@@H]1O[C@@H](CO)[C@@H](O)[C@H](O)[C@@H]1O[C@H]1O[C@H](CO)[C@@H](O)[C@H](OC(N)=O)[C@@H]1O)c1cnc[nH]1 (some centres undefined)	3.16µM*	3.55µM*
OC1(c2cccnc2)CCN(Cc2ccc3c(c2)CN(Cc2cc(F)ccc2F)CCO3)CC1	?	0.3%
OCc1cc([C@@H](O)CNCCCCCCOCCCCc2ccccc2)ccc1O	12.6µM*	?
COC[C@H]1OC=C[C@@H](OC)[C@@H]1OC	5.3%	3.2%
O=C(c1cccc(Cn2cccn2)c1)N1CCC(n2c(C3CCCO3)nc3cc(C(F)(F)F)ccc32)CC1 (centres undefined)	-25.6%	-5.1%
SMILES	Marburg entry	LASV entry inh
COc1ccc(CN2CCCC(c3nc(C)ncc3-c3ccc(F)cc3)C2)c(OC)c1OC (centres undefined)	-14.6%	-8.5%
CC1CCC2C(C)C(=O)OC3OC4(C)CCC1C32OO4 (centres undefined)	-7.2%	?
CN(C)C1CCN(CCCOc2ccc(-c3ccc(C#N)cc3)cc2)C1 (centres undefined)	11.2µM*	?
Cc1nn(C)cc1CN1CCOc2ccc(CN3CCC(Oc4cccnc4)CC3)cc2C1	?	0.8%
Cc1ccc(S(=O)(=O)N2CCCN(S(=O)(=O)c3ccccc3Br)CC2)cc1	35.1%	.
CC(C)c1ccc(-c2cc(-c3cn[nH]c3-c3ccccn3)ccn2)cc1	-2.6%	16.4%
OC(CCN1CCCCC1)(c1ccccc1)C1CC2C=CC1C2 (centres undefined)	10µM*	22.4µM*!
CN(C)c1ccc(-c2nc(Nc3ccncc3)c3ccccc3n2)cc1	?	-32.4%
COc1cc(CNCc2cc3ccc(F)cc3nc2N2CCOCC2)cc(OC)c1OC	-9.5%	-10.2%
COc1cccc(COc2cc(-n3cnc4ccccc43)sc2C(N)=O)c1	12.5µM*	?
Cn1ccnc1C1CCCCN1C(=O)CN1Cc2ccccc2OC(c2ccccc2F)C1 (centres undefined)	?	2.0%
CCOC(=O)CN1C(=O)[C@]2(O[C@H](COc3ccccc3)CC3=CCCC32)c2c(Br)cccc21 (some centres undefined)	5.4%[8.59 µM]	.
O=C1C=C2C=C[C@@H]3C[C@@]2(O1)[C@H]1CCCCN31	14.1µM*	?
CCN(CC)Cc1cc(Nc2ccnc3cc(Cl)ccc23)ccc1O	5.01µM*	?
COC(=O)[C@@H]1C[C@H](NC(=O)c2ccccn2)CN1Cc1cccc2ccccc12	1.1%	-2.3%
C=CCC(C)(O)c1cccc(C(F)(F)F)c1 (centres undefined)	3.3%	-10.2%
COC(=O)C1=C(C)NC(C)=C(C(=O)OCCN2CCN(C(c3ccccc3)c3ccccc3)CC2)C1c1cccc([N+](=O)[O-])c1 (centres undefined)	12.6µM*	22.4µM*
c1ccc2sc(-c3cc4c(c(OC5CCOC5)c3)OCCN(Cc3cccn3-c3nccs3)C4)nc2c1 (centres undefined)	0.355µM*	-4.8%
C1CCC(NC(=NC2C3CC4CC(C3)CC2C4)N2CCOCC2)CC1 (centres undefined)	14.1µM*	?
CC(C)=CCc1c2c(c3occ(-c4ccc(O)cc4)c(=O)c3c1O)C=CC(C)(C)O2	22.4µM*	?
CCC(=O)OC1(C)C(=O)C=C2C=C(/C=C/COC)OC=C2C1=O (centres undefined)	-14.1%	0.1%
CCN(CC)C(=O)[C@@H]1C=C2c3cccc4[nH]cc(c34)C[C@H]2N(C)C1	?	-20.1%
CCCCc1cc2c(cn1)=C(OC(=O)C1CCCC1)C(C)(OC(=O)CC)C(=O)C=2 (centres undefined)	?	-4.6%[8.59 µM]
CN(C)c1ccc(-c2nccc(NCc3ccccc3)n2)cc1	?	-18.0%
CC[C@@H](C)[C@@H](CO[C@@H](Cc1ccccc1)C(=O)N[C@@H](CCS(C)(=O)=O)C(=O)OC(C)C)NC[C@@H](N)CS	10µM*	-18.5%
SMILES	Marburg entry	LASV entry inh
O=C(NC(NC(=S)Nc1ccc(F)c([N+](=O)[O-])c1)C(Cl)(Cl)Cl)C(c1ccccc1)c1ccccc1 (centres undefined)	11.2µM*	11.2µM*
COc1ccc(C=CNC(=O)Cc2ccc(OC)c(OC)c2)cc1	24.4%[8.59 µM]	-5.7%[8.59 µM]
C/C=C(\C)C(=O)C[Si](C)(C)c1ccccc1	-3.5%	-7.9%
C=CC[C@](C)(O)c1ccccc1	-14.9%	0.75µM*!
COc1ccco1	12.7%	-9.0%
COc1cc(C[C@@H]2NCCc3cc(O)c(O)cc32)cc(OC)c1OC	11.0%	4.3%
COCOc1c2c(c(OCOC)c3c(OCOC)cccc13)/C(=N/N[S+](=O)([O-])c1ccc(C)cc1)C1=C2CCCC1	-29.4%	9.2%
Cc1cc(C(=O)Nc2cccc(-c3nc(CNC(=O)c4ccccc4C(F)(F)F)c(C)o3)c2)c(C)o1	-28.0%	?
O=S(=O)(c1cccc2c(I)cccc12)N1CCCNCC1	11.2µM*	?
COCC(=O)Nc1cc(C(=O)N2CCCC2c2nccs2)c2c(c1)nc(-c1ccncc1)n2C (centres undefined)	-6.2%	-1.9%
